The campaign covered roughly 63,000 compounds. About 1,100 (1.7%) were called active. The sample holds actives, similar compounds and a random draw of the others, so the mix is not that of the screen.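 How the source made its calls: active means compounds whose percent cytotoxicity in the single-dose primary screen, scaled between solvent and toxic-drug controls, exceeds 50; inactive means the rest.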 Potency and affinity values are given separately.
test: cytotoxicity in KRAS-transformed pancreatic duct cells, primary screen, cell-based, fluorescence, HTS (AID 431); details: HPDE-C7K KRASV12 cells, Alamar Blue viability, 48 h; at 10 µM; active compounds read high;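 further: 0% = DMSO solvent wells and 100% = doxorubicin-treated wells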

Row | SMILES | cytotoxicity
1 | COCCN1Cc2c(sc(C)c2C)N(C(=O)c2ccccc2)C1 | 5.6% (inactive)
2 | c1ccc(-n2nnnc2SCCCSc2nc3ccccc3s2)cc1 | 2% (inactive)
3 | COc1ccccc1C(=O)Nc1nnc(-c2ccc(Cl)cc2)o1 | -0.6% (inactive)
4 | S=c1[nH]nc(Cc2c[nH]c3ccccc23)o1 | 1.2% (inactive)
5 | CC1CCN(c2nnc(N3CCC(C)CC3)c3ccccc23)CC1 | -2.9% (inactive)
6 | COc1cccc(N2CCN(C(=O)CCn3c(=S)[nH]c4cc5c(cc4c3=O)OCO5)CC2)c1 | -4.3% (inactive)
7 | O=C(NC1CCCCC1)N1CCC(c2nc3ccc(Cl)cc3[nH]2)CC1 | 7.4% (inactive)
8 | CCCCOC(=O)CSc1nc(N)c(C#N)c(-c2ccc(OC)cc2)c1C#N | -26.1% (inactive)
9 | O=C(CSc1nnnn1-c1ccccc1)CSc1nnnn1-c1ccccc1 | 3% (inactive)
10 | O=S(=O)(Nc1cccnc1)c1ccc2c(c1)OCCO2 | 1.8% (inactive)
11 | CSc1nc(SCC(=O)NCc2ccco2)c2c3c(sc2n1)CN(C)CC3 | 4.2% (inactive)
12 | OC(COCc1cccs1)CN1CCN(c2ccccn2)CC1 (configuration not stated) | 2.8% (inactive)
13 | CCSC1=C(C#N)C2(CCCCC2)C(C#N)=C(N)N1 | 1.2% (inactive)
14 | O=C(NCc1ccc2c(c1)OCO2)c1cc2n(n1)C(C(F)(F)F)CC(c1ccc3c(c1)OCO3)N2 (configuration not stated) | 21.6% (inactive)
15 | Cc1nc(SCc2c(F)cccc2Cl)c2c(=O)n(C)c(=O)n(C)c2n1 | -12.8% (inactive)
16 | COc1ccc(C(=O)c2ccc(OC)c(N)c2)cc1N | 66.7% (active)
17 | COc1ccc(C2C(C(=O)NCC3CCCO3)CCC(=O)N2c2ccc3c(c2)OCO3)cc1 (configuration not stated) | -18.6% (inactive)
18 | Cc1cccc(-n2ncc3c(NC4CCCCC4)ncnc32)c1 | 11.8% (inactive)
19 | O=C(O)c1cc(C(=O)O)c(-c2ccccc2)c(C(=O)O)c1 | -12.8% (inactive)
20 | CC(=O)N1CCc2c(sc(NC(=O)CN3C(=O)CCC3=O)c2C(N)=O)C1 | 0.3% (inactive)
21 | Cc1nnc(SCC(=O)N2CCN(S(=O)(=O)c3ccccc3)CC2)[nH]c1=O | 1.8% (inactive)

Row | SMILES | cytotoxicity
22 | COc1ccc2nc(NC(=O)C3CCN(S(=O)(=O)c4cnc[nH]4)CC3)sc2c1 | 14.5% (inactive)
23 | COc1ccc(OC)c(C2CC(=O)c3c([nH]c(C(=O)OC(C)C)c3C)C2)c1 (configuration not stated) | 51.6% (active)
24 | COc1ccc2c(C)nc(Nc3nc(C)cc(C)n3)nc2c1 | -1% (inactive)
25 | CC(C)Cc1nc(N2CCN(C(=O)C(C)C)CC2)c(C#N)c2c1CCC2 | -14.5% (inactive)
26 | COc1ccc(C/C(O)=C(\C#N)c2nc3ccccc3s2)cc1 | 46.6% (inactive)
27 | CCOc1ccccc1Oc1cn[nH]c1-c1ccc(OC)cc1O | 61.8% (active)
28 | Cc1ccc(-c2nc3cc(C)ccc3o2)cc1 | 8.8% (inactive)
29 | COc1cc(-c2nnc3sc(-c4cccs4)nn23)cc(OC)c1OC | 62.9% (active)
30 | O=C(Nc1nc2c(s1)C(=O)CCC2)c1ccccc1 | -6.7% (inactive)
31 | O=C(CS(=O)(=O)c1ccccc1)N1CCCCCC1 | -9.5% (inactive)
32 | O=C(O)c1oc2ccccc2c1-n1cccc1 | 7.2% (inactive)
33 | O=C(O)CCCNc1cc(N2CCC3(CC2)OCCO3)c2noc3c2c1C(=O)c1ccccc1-3 | 40.2% (inactive)
34 | CCCc1cc(C(=O)Cc2ccc(F)cc2)c(O)cc1O | 80.9% (active)
35 | O=C(OCCCc1ccncc1)c1ccc(S(=O)(=O)N2CCOCC2)cc1 | -10.8% (inactive)
36 | COc1cc(O)c(NC(C)=O)c2nonc12 | 1.5% (inactive)
37 | CCCCN(C)S(=O)(=O)c1ccc(C(=O)Nc2nnc(CSC)o2)cc1 | -2% (inactive)
38 | O=C(NC1=NCCS1)c1ccc2c(c1)C(=O)N(Cc1ccco1)C2=O | -7.1% (inactive)
39 | OC[C@H]1O[C@@H](n2cnc3c(Nc4ccccc4)ncnc32)[C@H](O)[C@@H]1O | 62.3% (active)
40 | COc1ccc(-c2nnn(CC(=O)N(C3CCCCC3)C(C)C(=O)NC3CCCC3)n2)cc1OC (configuration not stated) | -4.4% (inactive)
41 | O=c1[nH]c(Cc2ccccc2)nc2c1oc1ccccc12 | 10.4% (inactive)
42 | O=C(O)CC(CNS(=O)(=O)c1ccccc1)c1ccccc1 (configuration not stated) | 0% (inactive)

Row | SMILES | cytotoxicity
43 | Cc1ccc(NC(=O)c2ccco2)c(NC(=O)c2cccs2)c1 | -4.8% (inactive)
44 | CCCC(=O)n1nc(-c2ccco2)nc1SCc1ccccc1 | 2.3% (inactive)
45 | O=S(=O)(NCc1cccs1)c1cccc2cccnc12 | 6.5% (inactive)
46 | CCCn1c(=O)c2ccccc2n2c(SCCOc3ccc(OC)cc3)nnc12 | -17.4% (inactive)
47 | CC(C)OC(=O)CSc1nc(N)c(C#N)c(-c2cccs2)c1C#N | 5% (inactive)
48 | COc1ccc2[nH]c(=O)c(C(c3nnnn3C(C)(C)C)N(Cc3ccco3)CC3CCCO3)cc2c1 (configuration not stated) | -29.6% (inactive)
49 | COc1ccccc1NC(=O)CSc1nnc(C)n1Cc1ccccc1 | -12.1% (inactive)
50 | CCCCOc1cccc(C(=O)N(Cc2ccco2)C2CCS(=O)(=O)C2)c1 (configuration not stated) | -19.4% (inactive)
51 | COc1ccc(OC)c(-c2cc(C(=O)N3CCCc4ccccc43)no2)c1 | -6.9% (inactive)
52 | Cc1nc2sc(C(c3cccc(F)c3)N3CCC(O)CC3)c(O)n2n1 (configuration not stated) | -0.3% (inactive)
53 | CC(CN1CCOCC1)OC(=O)c1ccc2c(c1)OCCO2 (configuration not stated) | 9.2% (inactive)
54 | O=C(Nc1ccccn1)c1ccc2ccccc2n1 | -3.6% (inactive)
55 | COCC(=O)Nc1sc2c(c1C(=O)OC)CCCC2 | -0.8% (inactive)
56 | COc1ccc(C2C(C#N)=C(C)NC3=C2C(=O)c2ccccc23)cc1 (configuration not stated) | 53.8% (active)
57 | Brc1ccc(C2=Nn3c(nnc3-c3n[nH]c4c3CCC4)SC2)cc1 | 53.5% (active)
58 | CC(C)(C)OC(=O)N[C@@H](Cc1ccccc1)c1nnc(S(=O)(=O)Cc2cccc(F)c2)o1 | -21.9% (inactive)
59 | O=C(CN1CCCC(O)C1)N1c2ccccc2Sc2ccc(C(F)(F)F)cc21 (configuration not stated) | -4% (inactive)
60 | N=c1c2c(-c3ccccc3)c(-c3ccccc3)oc2ncn1CCCN1CCOCC1 | 55.5% (active)
61 | COc1ccc(Oc2c(-c3ccc(O)cc3O)n[nH]c2C)cc1 | 27.1% (inactive)
62 | O=C(Nc1ccc(N2CCOCC2)c(Cl)c1)c1ccco1 | -11.5% (inactive)

Source: PubChem BioAssay AID431 (Sanford-Burnham Center for Chemical Genomics, 2006)
